About 83,000 compounds went through this panel and 20% of them were active in at least one assay; those are over-represented in the sample as a whole.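 The endpoint reported here, percent growth, reads 100 for growth as untreated, 0 for no net growth and -100 for all cells dead.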 Values without a mark were called inactive. The source made the active and inactive calls. How the source made its calls: active means growth percent below 10; inactive means the rest.

Test systems include T-47D breast; BT-549 breast; MDA-MB-435 melanoma; SW-620 colon; MCF7 breast; HCT-116 colon; HCC-2998 colon; KM12 colon.
Common to all, as to assay: NCI-60 one-dose screen, 48 h (100 = growth as untreated, 0 = no growth, -100 = all killed)
Settings in all cases: 10 µM unless noted

On to `CN1CCN(CCCCCN=c2cc3c(=O)n(CCCCCN4CCN(C)CC4)c(=O)c4c(NCCCCCN5CCN(C)CC5)cc5c(O)n(CCCCCN6CCN(C)CC6)c(=O)c2c5c4-3)CC1`, for which the growth in the test on T-47D breast is 16.5%; in the test with BT-549 breast, 11.4%; with MDA-MB-435 melanoma, -41.5% (active); in the test on SW-620 colon, 21.9%; with MCF7 breast, -6.01% (active); in the test with HCT-116 colon, 2.16% (active). Moreover, the growth with HCC-2998 colon is 29.1%; in the test with KM12 colon, 2.69% (active).
For the compound `COc1ccc(OC)c2c1CCC1(C2)NC(=O)NC1=O` (centres undefined), the growth in the test on T-47D breast is 109%; in the test with BT-549 breast, 114%; in the test with MDA-MB-435 melanoma, 95.9%; in the test on SW-620 colon it was 103%; with MCF7 breast, 92.4%; with HCT-116 colon, 107%. Besides, in the test on HCC-2998 colon, the growth is 106%.
For `CCC(=O)Nc1cc2c(cc1Cl)-c1ccccc1C2`, the growth with T-47D breast was 85.2%; in the test on BT-549 breast, 86.1%; with MDA-MB-435 melanoma, 113%; in the test on SW-620 colon, 101%; with MCF7 breast, 95.2%; with HCT-116 colon, 99.2%. The figures for the growth with HCC-2998 colon and in the test on KM12 colon were 87% and 95.2%, respectively.
Turning to `CCC(C)C1NC(=O)C(CCNCS(=O)(=O)O)NC(=O)C(NC(=O)C(CCNCS(=O)(=O)O)NC(=O)C(NC(=O)C(CCNCS(=O)(=O)O)NC(=O)CCCCC(C)C)C(C)O)CCNC(=O)C(C(C)O)NC(=O)C(CCNCS(=O)(=O)O)NC(=O)C(CCNCS(=O)(=O)O)NC(=O)C(C(C)CC)NC1=O` (centres undefined), the growth is 49.2% in the test on T-47D breast; 66.3% in the test with BT-549 breast; -56.2% (active) in the test on MDA-MB-435 melanoma; 34.8% with SW-620 colon; 18.7% with MCF7 breast; 31.7% in the test on HCT-116 colon. The growth with HCC-2998 colon is 65.1%.
On to `Cc1cc2c(cc1C)[n+](Cc1ccc3ccccc3c1)cn2Cc1ccc2ccccc2c1`, for which the growth in the test with T-47D breast was -56.4% (active); with BT-549 breast it was -86.9% (active); with MDA-MB-435 melanoma, -82.8% (active); in the test on SW-620 colon it was -84.1% (active); with MCF7 breast, -67.7% (active); with HCT-116 colon it was -96.4% (active). In addition, the figures for the growth with HCC-2998 colon and with KM12 colon were -69.6% (active) and -85.3% (active), respectively.
On to `CCCCc1n(Cc2ccc3ccccc3c2)cc[n+]1Cc1ccc2ccccc2c1`, for which the growth with T-47D breast was -1.14% (active); with BT-549 breast, -76.4% (active); in the test with MDA-MB-435 melanoma, -77.5% (active); in the test on SW-620 colon, 1.48% (active); in the test with MCF7 breast, -42.3% (active); with HCT-116 colon, -97.2% (active). The growth with HCC-2998 colon is -5.21% (active); in the test on KM12 colon, -82.5% (active).
Consider `CCOC(=O)c1sc(NC(=O)COc2ccc(/C=C3\CCc4cc(OC)ccc4C3=O)cc2)nc1C`, for which the growth was 86.6% with T-47D breast; 51.8% with BT-549 breast; 87.1% in the test with MDA-MB-435 melanoma; 99.5% with SW-620 colon; 112% in the test on MCF7 breast; 105% in the test on HCT-116 colon. Also, the growth in the test with HCC-2998 colon is 104%.
On to `N#Cc1ccccc1C#Cc1ccccc1C#Cc1ccc(OCCCCCCOc2ccc(C#Cc3ccccc3C#Cc3ccccc3C#N)cc2)cc1`, for which the growth is 93.4% with T-47D breast; 112% with BT-549 breast; 107% in the test with MDA-MB-435 melanoma; 96.6% in the test with SW-620 colon; 78.6% in the test with MCF7 breast; 91.8% with HCT-116 colon. Besides, the growth was 107% in the test with HCC-2998 colon and 105% in the test on KM12 colon.
As for `CC1(C)CC2(C)CC(=O)C1C(C(=O)O)C2C(=O)O` (centres undefined), the growth in the test with T-47D breast is 94.9%; in the test with BT-549 breast, 116%; with MDA-MB-435 melanoma, 118%; with SW-620 colon it was 108%; in the test with MCF7 breast it was 95.5%; in the test with HCT-116 colon, 113%. For the same compound, the results for the growth in the test with HCC-2998 colon and with KM12 colon were 103% and 107%, respectively.
In the case of `CCCCN=C(N)c1ccc(OCCSCCOc2ccc(C(N)=NCCCC)cc2)cc1`, the growth with T-47D breast is 26.3%; in the test on BT-549 breast it was -3.76% (active); with MDA-MB-435 melanoma it was 35.5%; in the test with SW-620 colon, 57.5%; with MCF7 breast, 29.1%; with HCT-116 colon, 41.5%. In addition, the growth in the test on HCC-2998 colon is 59%; with KM12 colon, 27%.
Consider `CNc1nc(NC2CCCC2)nc(Sc2ccc(OC)cc2)n1`, for which the growth with T-47D breast is 27.3% [100 µM]; with BT-549 breast, 7.66% [100 µM] (active); in the test with MDA-MB-435 melanoma, 0.45% [100 µM] (active); with SW-620 colon, 21% [100 µM]; in the test with MCF7 breast it was 30.9% [100 µM]; in the test on HCT-116 colon it was 0.657% [100 µM] (active). The growth with HCC-2998 colon is 38% [100 µM]; in the test with KM12 colon, 1.94% [100 µM] (active).
Turning to `COc1ccc2c(c1)CC/C(=C\c1ccc(OCC(=O)Nc3nc4ccccc4s3)cc1)C2=O`, the growth in the test with T-47D breast is 88.3%; in the test with BT-549 breast it was 83.6%; in the test with MDA-MB-435 melanoma, 100%; in the test on SW-620 colon it was 93.9%; with MCF7 breast it was 98.4%; in the test on HCT-116 colon, 89.1%. Further, the growth in the test on HCC-2998 colon was 87.6%; in the test on KM12 colon, 108%.
With `C[C@H]1O[C@@H](O[C@H]2[C@@H](O)C[C@H](O[C@H]3[C@@H](O)C[C@H](O[C@H]4CC[C@]5(C)C6CC[C@]7(C)[C@@H](C8=CC(=O)OC8)CC[C@]7(O)C6CC[C@@H]5C4)O[C@@H]3C)O[C@@H]2C)C[C@H](O)[C@@H]1O` (some centres undefined), the growth in the test on T-47D breast is -44.5% (active); in the test with BT-549 breast, -92.5% (active); in the test on MDA-MB-435 melanoma it was -100% (active); in the test with SW-620 colon it was -100% (active); in the test with MCF7 breast, -41.2% (active); in the test with HCT-116 colon, -96.7% (active). The growth is -90.8% (active) in the test with HCC-2998 colon and -100% (active) in the test with KM12 colon.
Turning to `Cc1onc(-c2ccccc2Cl)c1C(=O)N[C@@H]1C(=O)N2[C@@H]1SC(C)(C)[C@@H]2C(=O)O`, the growth is 98.1% in the test on T-47D breast; 100% in the test on BT-549 breast; 107% in the test on MDA-MB-435 melanoma; 110% in the test on SW-620 colon; 101% in the test on MCF7 breast; 101% with HCT-116 colon. For the same compound, the growth in the test on HCC-2998 colon is 99.6%; in the test on KM12 colon, 108%.
`COc1cc(-c2nc3nc4sc(C)c(C)c4c(=O)n3[nH]2)cc(OC)c1OC`: the growth is 57% with T-47D breast; 77.8% with BT-549 breast; 7.6% (active) in the test on MDA-MB-435 melanoma; 79.1% in the test with SW-620 colon; 35.7% in the test with MCF7 breast; 75.9% in the test with HCT-116 colon. For the same compound, the results for the growth with HCC-2998 colon and in the test on KM12 colon were 94.2% and 76.6%, respectively.
On to `COc1ccc(C(=O)COc2cccc(/C=C3\CSc4ccc(Cl)cc4C3=O)c2)cc1`, for which the growth is 70.4% in the test on T-47D breast; 42.5% in the test with BT-549 breast; 93.2% in the test with MDA-MB-435 melanoma; -65.9% (active) in the test with SW-620 colon; -11.8% (active) with MCF7 breast; 53.9% in the test on HCT-116 colon. The growth with HCC-2998 colon is 95.2%.

For the origin of these results see PubChem BioAssay (NCI).
